High-throughput results from PubChem.
Shown are actives, neighbours in structure and some others; about 10% of the full set was active somewhere.
SW480 rerep = A quantitative high throughput screen for small molecules that induce DNA re-replication in SW480 colon adenocarcinoma cells; SW480 DNA re-replication, Hoechst DNA content imaging, 48 h; Potency, µM (doses to about 46.1 µM), for inactives: at the top dose re-replication activation, most hits filed as activators; actives 1.8% (n = 340,000); further: % of control where 0% means no effect; nearly all actives have a fitted effect of over 55% in size
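Readout is total intensity of Hoechst-stained nuclei, excited at 405 nm and collected at 500-530 nm. Compound treatment lasted 48 hr at 37 C in 5% CO2 before staining.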
RORgamma inh = qHTS for inhibitors of ROR gamma transcriptional activity; Drosophila S2 Gal4-RORgamma UAS-luciferase reporter, 20 h; actives 5.4% (n = 310,000); Nuclear receptor ROR-gamma (Mus musculus), P51450; Potency, µM (highest dose often 53.6 µM), for the others: top-dose activity change, negative = inhibition, usual class: inhibitors; further: on the % scale 0 is the no-effect control and ±100 the full control effect; nearly all actives have a fitted effect of over 60% in size
Target sequence (P51450 whole entry, looked up, the tested form may be a part): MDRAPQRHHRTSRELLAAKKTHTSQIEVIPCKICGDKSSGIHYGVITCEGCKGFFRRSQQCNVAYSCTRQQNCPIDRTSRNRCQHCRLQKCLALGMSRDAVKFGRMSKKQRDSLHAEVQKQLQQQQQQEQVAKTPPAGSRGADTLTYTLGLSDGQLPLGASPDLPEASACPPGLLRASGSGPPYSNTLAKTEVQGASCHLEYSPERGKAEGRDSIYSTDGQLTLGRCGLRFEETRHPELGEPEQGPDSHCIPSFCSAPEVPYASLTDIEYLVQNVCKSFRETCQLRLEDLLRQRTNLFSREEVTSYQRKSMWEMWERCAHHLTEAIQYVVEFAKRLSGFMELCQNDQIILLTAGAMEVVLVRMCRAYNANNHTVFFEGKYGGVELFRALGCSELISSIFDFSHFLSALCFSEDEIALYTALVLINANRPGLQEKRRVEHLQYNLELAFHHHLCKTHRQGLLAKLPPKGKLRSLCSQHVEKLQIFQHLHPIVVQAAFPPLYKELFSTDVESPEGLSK
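Using a luciferase readout, inhibitors were identified by reduced reporter activity in Drosophila cells coexpressing a copper-inducible Gal4–ROR gamma fusion and UAS-driven Photinus luciferase, incubated 20 hr after 700 uM copper sulfate.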
VP16 counter = VP16 counterscreen qHTS for inhibitors of ROR gamma transcriptional activity; Drosophila S2 Gal4-VP16 UAS-luciferase, luminescence, 20 h; Potency, µM (top dose mostly 53.6 µM), for inactives: at the top dose activity, negative = inhibition, actives largely listed as inhibitors; actives 3.5% (n = 310,000); AID 2546, 2010;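 further: Gal4-VP16 expression switched on by copper sulfate through the metallothionein promoter; on the % scale 0 is the no-effect control and ±100 the full control effect; nearly all actives have a fitted effect of over 50% in size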
MCF10A rereplic = A quantitative high throughput screen for small molecules that induce DNA re-replication in MCF 10a normal breast cells; AID 624296, 2012; Potency, µM (highest dose often 46.1 µM), without a hit: at the top dose activity, positive = re-replication, usual class: activators; MCF 10A DNA re-replication, Hoechst nuclear intensity, 48 h; actives 2.9% (n = 350,000); further: % of control where 0% means no effect; nearly all actives have a fitted effect of over 50% in size
KB-V1 cytotox = qHTS assay for MDR1-selective chemotherapeutics: Primary screen using the drug-selected MDR subline cells KB-V1 | actives 3.4% (n = 400,000) | Potency, µM (series often up to 46.1 µM), most hits filed as cytotoxic | KB-V1 MDR cells viability, CellTiter-Glo, 72 h; further: on the % scale 0 is the no-effect control and ±100 the full control effect; nearly all actives have a fitted effect of over 60% in size
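Potencies derive from concentration-effect curves fitted to normalized luminescence (CellTiter-Glo) of KB-V1 cells treated for 72 h at 37 degrees C in phenol-red-free DMEM containing 10% FBS.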
KB-3-1 tox = qHTS assay for MDR1-selective chemotherapeutics: Primary screen using the parental adenocarcinoma cell KB-3-1; KB-3-1 viability, CellTiter-Glo ATP luminescence, 72 h; Potency, µM (highest dose often 46.1 µM), most hits filed as cytotoxic; actives 1.4% (n = 400,000); further: on the % scale 0 is the no-effect control and ±100 the full control effect; nearly all actives have a fitted effect of over 60% in size
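Parental KB-3-1 adenocarcinoma cells in phenol-red-free DMEM with 10% FBS were pin-treated with compounds at several concentrations, incubated 72 h at 37 °C, and viability read by CellTiter-Glo luminescence; concentration-effect curves were fitted after normalization.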
Starred values were filed as active, the others as inactive; [ ] = remark or other dose. The call rests on the fitted dose curve; in most records, active means well fitted curve in the direction sought with a large enough effect; inconclusive means small, poorly fitted or top-dose-only effect, or another doubt; inactive means no such curve, though single readings can be large; an effect the other way counts as inactive or inconclusive. Potency means the concentration at half of the fitted maximal effect.

COc1ccc(C(=O)Nc2ccc(S(=O)(=O)N3CCOCC3)cc2)cc1OC was read as SW480 rerep -38.3%, RORgamma inh -3.7%, VP16 counter -0.3%, MCF10A rereplic -1.6%, KB-V1 cytotox inactive and KB-3-1 tox inactive.
`O=S(=O)(Nc1cccc2ncccc12)c1cccs1` gave SW480 rerep 6.51µM*, RORgamma inh 2.24µM*, VP16 counter 1.3%[0.365 µM], MCF10A rereplic 16.4µM*, KB-V1 cytotox inconclusive and KB-3-1 tox inconclusive.
For Cc1c(C(=O)Nc2ccc(Cl)cc2)c2ccccn2c1C(=O)c1ccccc1 the results were SW480 rerep inconclusive, RORgamma inh -31.4%, VP16 counter -25.6%, MCF10A rereplic 25.9µM*, KB-V1 cytotox inconclusive and KB-3-1 tox inconclusive.
O=C(NC1CCCCC1)c1cccc2c(-c3ccc(F)c(F)c3)coc12 was read as KB-V1 cytotox inactive and KB-3-1 tox inactive.
`CCCCCCCCCCn1ccc(=N)cc1` gave SW480 rerep 20.6µM*, RORgamma inh 7.94µM*, VP16 counter inconclusive, MCF10A rereplic inconclusive, KB-V1 cytotox inconclusive and KB-3-1 tox 2.31µM*.
CCCCCCOC(=O)C[N+](C)(C)CCOC1CC2CCC1(C)C2(C)C (stereo unspecified) was read as SW480 rerep -5.0%, RORgamma inh inconclusive, VP16 counter 6.2%, MCF10A rereplic inconclusive, KB-V1 cytotox inactive and KB-3-1 tox inactive.
`Cn1c(SCC(=O)Nc2nccs2)nnc1C12CC3CC(CC(C3)C1)C2` gave SW480 rerep -1.3%, RORgamma inh inconclusive, VP16 counter -21.1%, MCF10A rereplic 4.6%, KB-V1 cytotox 20.6µM* and KB-3-1 tox inactive.
For Cc1cc(=O)oc2c(C(=O)/C=C/c3ccccc3)c(O)ccc12 the results were SW480 rerep -2.1%, RORgamma inh -1.1%, VP16 counter -21.1%, MCF10A rereplic inconclusive, KB-V1 cytotox inconclusive and KB-3-1 tox inactive.
Screening CCOc1ccc(NC(=O)C(=O)NCC(c2cccnc2)N2CCc3ccccc32)cc1 (stereo unspecified) returned KB-V1 cytotox 18.4µM* and KB-3-1 tox inconclusive.
`Cc1cccc(/C=C/C(=O)c2cc(Br)ccc(=O)c2O)c1` gave SW480 rerep inconclusive, RORgamma inh -31.0%, VP16 counter inconclusive, MCF10A rereplic 10.3µM*, KB-V1 cytotox inconclusive and KB-3-1 tox inconclusive.
For O=C(/C=C/c1cccc(O)c1)c1cccnc1 the results were SW480 rerep inconclusive, RORgamma inh 8.91µM*, VP16 counter inconclusive, MCF10A rereplic 20.6µM*, KB-V1 cytotox inconclusive and KB-3-1 tox inactive.
For COc1ccc2c(c1)oc(=O)c1cc(OC)ccc12 the results were SW480 rerep -12.5%, RORgamma inh -0.5%, VP16 counter -16.4%, MCF10A rereplic 1.3%, KB-V1 cytotox inconclusive and KB-3-1 tox inconclusive.
COc1cccc(C(=O)Nc2ncc3c(n2)CC(c2ccc(OC)cc2OC)CC3=O)c1 (stereo unspecified) was read as SW480 rerep 6.51µM*, RORgamma inh 1.2%, VP16 counter 3.8%, MCF10A rereplic 2.31µM*, KB-V1 cytotox 5.17µM* and KB-3-1 tox inconclusive.
`Cc1ccc(S(N)(=O)=O)c(C)c1-n1cnnn1` gave SW480 rerep -3.9%, RORgamma inh 11.8%, VP16 counter 7.3%, MCF10A rereplic 1.9%, KB-V1 cytotox inactive and KB-3-1 tox inactive.
`O=C(N/N=C/c1ccc(F)cc1)c1cccc(NC(=O)c2ccc(F)cc2)c1` gave SW480 rerep 2.0%, RORgamma inh -20.6%, VP16 counter -7.7%, MCF10A rereplic 20.6µM*, KB-V1 cytotox inactive and KB-3-1 tox inconclusive.
`Cc1ccc(-c2noc(CCCC(=O)NC3CCCCC3)n2)cc1` gave SW480 rerep 1.5%, RORgamma inh 17.0%, VP16 counter inconclusive, MCF10A rereplic 9.5%, KB-V1 cytotox 16.4µM* and KB-3-1 tox inconclusive.
For CC1=CC(C)(C)n2c(O)c(N=NC(N)=S)c3cc(C)cc1c32 the results were SW480 rerep 16.4µM*, RORgamma inh 0.794µM*, VP16 counter 1.78µM*, MCF10A rereplic inconclusive, KB-V1 cytotox inactive and KB-3-1 tox inactive.
`Nc1ncc(Br)cc1S(=O)(=O)NCCC(=O)N1CCN(c2ccccn2)CC1` gave SW480 rerep -0.1%, RORgamma inh 0.5%, VP16 counter -13.1%, MCF10A rereplic 1.9%, KB-V1 cytotox inactive and KB-3-1 tox inactive.
FC(F)(F)c1nnc2c(Sc3ccc(Cl)cc3)nc3ccccc3n12 was read as SW480 rerep inconclusive, RORgamma inh 0.0%, VP16 counter 2.7%, MCF10A rereplic 472.1%[0.0737 µM], KB-V1 cytotox inconclusive and KB-3-1 tox 3.66µM*.
For CC1(C)C(=O)C=CC(=O)C(C)(C)C(=O)C=CC(=O)C(C)(C)C2=CC=C(O2)C(C)(C)C(=O)C=CC1=O the results were SW480 rerep inconclusive, MCF10A rereplic 7.31µM*, KB-V1 cytotox inactive and KB-3-1 tox inconclusive.
O=C(O)c1ccc2c(c1)C(=O)N(C(Cc1ccc(O)cc1)C(=O)O)C2=O (stereo unspecified) was read as SW480 rerep 0.4%, RORgamma inh 2.5%, VP16 counter -6.9%, MCF10A rereplic 353.6%[0.0737 µM], KB-V1 cytotox inconclusive and KB-3-1 tox inactive.
COc1ccc(Nc2nc(-c3cc4cccc(OC)c4oc3=O)cs2)cc1 was read as SW480 rerep 4.8%, RORgamma inh -2.4%, VP16 counter -29.7%, MCF10A rereplic inconclusive, KB-V1 cytotox inactive and KB-3-1 tox inactive.
For CCOc1ccc(NC(=S)NCCCN2CCN(c3ccc(OC)cc3)CC2)cc1 the results were SW480 rerep -4.9%, RORgamma inh 5.01µM*, VP16 counter inconclusive, MCF10A rereplic -0.4%, KB-V1 cytotox inconclusive and KB-3-1 tox inactive.
`Cn1cc(/C=N/NC(=O)COc2ccccc2[N+](=O)[O-])c2ccccc21` gave SW480 rerep -14.4%, RORgamma inh inconclusive, VP16 counter 12.6µM*, MCF10A rereplic 13.0%, KB-V1 cytotox inactive and KB-3-1 tox inactive.
